Assay results reported in PubChem BioAssay.
Activity calls are given as the source filed them.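 How the source made its calls, unless noted: active means fluorescence slope after compound addition differing from the mean of all screened samples at 99.7% confidence, in either direction; inactive means the rest.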

Experiments:
[1] = inhibitors of TNFa-induced NFkB p65 translocation, primary screen, imaging, HUVEC, MLSMR starter and 10KST1 sets (AID 438;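 active means inhibition above 20% together with a positive visual image hit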;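 further: compound added about 3h40 before a 20 min TNFalpha stimulation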;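 on inhibition: signal is the nuclear over cytoplasmic p65 intensity ratio per well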); settings: HUVEC TNFa-induced p65 nuclear translocation; cell count: measured here: nuclei count (cytotoxicity indicator), at 2.08 µM; inhibition: at 2 µM, stronger effect = higher value, 0% TNFa-plus-vehicle, 100% no-TNFa wells
[2] = inhibitors of mutant huntingtin aggregation, primary screen, imaging, exon1htt(103Q)mCFP cells, high-content imaging (AID 483;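 active means visual image review flags a hit and inhibition of aggregation exceeds 20%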;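 further: compound exposure lasted 3 days before fixation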;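 on nuclei count: percent of the per-plate median nuclei count of sample wells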); settings: exon1htt(103Q)mCFP cell line, aggregate imaging, at 2 µM; inhibition of aggregation: stronger effect = higher value; nuclei count: measured here: cell count, toxicity
[3] = inhibitors of E-selectin induction by TNFa, primary screen, imaging, HUVEC, immunofluorescence, MLSMR starter and 10KST1 sets (AID 487;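 active means visually confirmed hit in the image check and inhibition above 20%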;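 on inhibition: signal is fraction of cell area covered by stained E-selectin grains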;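 on nuclei count: 100% = median nuclei count of all wells on the same plate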); settings: HUVEC TNFalpha-induced E-selectin immunofluorescence imaging, at 2 µM; inhibition: stronger effect = higher value; nuclei count: measured here: cell number, toxicity
[4] = biological target: Voltage-gated potassium channel subunit beta-2 (Rattus norvegicus) (UniProt P62483); test: KvBeta enzyme negative modulators, primary screen, biochemical, NADPH fluorescence (AID 622;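 active means fluorescence slope higher than the sample average by over 3 SD, cut at about -0.22 in these data, passing the limit was not always enough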;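 further: slope of raw intensity against log time taken from 70 to 1610 s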); settings: recombinant KvBeta, 4-cyanobenzaldehyde reduction, at 10 µM, stronger effect = higher value
Sequence of Voltage-gated potassium channel subunit beta-2 (Rattus norvegicus) (P62483 whole entry, looked up): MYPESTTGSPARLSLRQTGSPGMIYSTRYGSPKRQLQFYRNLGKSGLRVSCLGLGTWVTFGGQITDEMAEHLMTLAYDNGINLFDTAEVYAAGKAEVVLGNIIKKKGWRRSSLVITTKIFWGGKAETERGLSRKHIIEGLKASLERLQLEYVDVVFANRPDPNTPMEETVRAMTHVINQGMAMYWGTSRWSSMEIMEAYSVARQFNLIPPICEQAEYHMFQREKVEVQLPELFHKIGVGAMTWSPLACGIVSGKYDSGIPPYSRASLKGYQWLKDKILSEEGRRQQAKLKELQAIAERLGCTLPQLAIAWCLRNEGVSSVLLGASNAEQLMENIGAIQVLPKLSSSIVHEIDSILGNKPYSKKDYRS

[5] = biological target: Voltage-gated potassium channel subunit beta-2 (Rattus norvegicus) (UniProt P62483); test: KvBeta positive modulators, primary screen, biochemical, NADPH fluorescence (AID 623;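 active means NADPH fluorescence slope more negative than the mean of all samples by about 3 SD, 99.7% confidence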;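 further: fluorescence intensity change per second fitted from 20 to 320 s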); settings: Recombinant KvBeta, NADPH fluorescence decrease slope, 10 min; at 10 µM; stronger effect = lower value
[6] = biological target: Alpha-2C adrenergic receptor (Homo sapiens) (UniProt P18825); test: modulators of alpha2C/GIRK thallium flux, primary screen, cell-based, HEK293 alpha2C/GIRK1/2 (AID 624); settings: thallium flux BTC fluorescence, at 10 µM, actives lie on both sides;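 further: slope of fluorescence ratio to pre-addition baseline per second over 15 to 24 s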
Sequence of Alpha-2C adrenergic receptor (Homo sapiens) (P18825 whole entry, looked up): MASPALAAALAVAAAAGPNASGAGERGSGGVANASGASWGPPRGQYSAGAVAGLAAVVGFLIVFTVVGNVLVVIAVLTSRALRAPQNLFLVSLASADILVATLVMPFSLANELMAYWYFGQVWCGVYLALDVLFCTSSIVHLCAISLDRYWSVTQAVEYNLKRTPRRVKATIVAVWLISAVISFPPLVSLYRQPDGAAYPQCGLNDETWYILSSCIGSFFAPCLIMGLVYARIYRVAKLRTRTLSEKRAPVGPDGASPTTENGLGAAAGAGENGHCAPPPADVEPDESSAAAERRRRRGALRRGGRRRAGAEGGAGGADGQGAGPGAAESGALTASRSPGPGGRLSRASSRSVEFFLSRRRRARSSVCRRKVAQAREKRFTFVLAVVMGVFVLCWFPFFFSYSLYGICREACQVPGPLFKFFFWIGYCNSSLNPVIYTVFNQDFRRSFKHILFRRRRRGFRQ

[7] = inhibitors of Sendai virus-induced IRF3 signaling, primary screen, TLR/RLR signaling modifier project, cell-based, Sendai virus stimulus, luciferase, 10K MLSCN set (AID 602276;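 active means inhibition at or above 50% at 10 µM; inactive means inhibition below 50%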;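 further: firefly luciferase from ISG56 promoter only with Renilla not read in this screen; 0% = Sendai virus plus DMSO and 100% = medium plus DMSO without virus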); settings: HEK293 RL24 IRF3 luciferase reporter, at 10 µM, stronger effect = higher value
[8] = inhibitors of poly I:C-induced TLR3 signaling, primary screen, cell-based, poly I:C stimulus, luciferase, 10K MLSCN set (AID 602277;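 active means inhibition of the reporter signal at or above 50%; inactive means inhibition below 50%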); settings: HEK293-TLR3 RL24 IRF3 luciferase reporter, at 10 µM, stronger effect = higher value

SMILES	cell count [1]	inhibition [1]	inhibition of aggregation [2]	nuclei count [2] [%]	inhibition [3]	nuclei count [3] [%]	fluorescence slope [4]	NADPH fluorescence slope [5]	slope [6]	inhibition [7]	inhibition [8]
Cc1ccc(NC(=O)C2CCCN(S(=O)(=O)c3cnc[nH]3)C2)cc1F (stereo not drawn)	521	0.9% (inactive)	7.3% (inactive)	99.9	-108% (inactive)	126	-0.521 (inactive)	-4.2e-05 (inactive)	0.00688 (inactive)	22.4% (inactive)	21.8% (inactive)
COC(=O)c1[nH]c2ccc(C)cc2c1NC(=O)CN1CCCc2ccccc21	408	3.1% (inactive)	21.6% (inactive)	83.4	-29.9% (inactive)	106	-0.39 (inactive)	-4.8e-05 (inactive)	0.00333 (inactive)	21.5% (inactive)	12% (inactive)
COc1ccc(-c2nnc(-c3ccc(N)cc3)o2)cc1	332	5.5% (inactive)	9.6% (inactive)	111	-145% (inactive)	124	-0.0553 (active)	-2.2e-05 (inactive)	0.00409 (inactive)	-34.1% (inactive)	-82.2% (inactive)
COc1ccc(OC)c(C2C(C(=O)Nc3cccnc3)=C(C)NC3=C2C(=O)CCC3)c1 (stereo not drawn)	353	-7% (inactive)	2.3% (inactive)	103	-64% (inactive)	131	-0.379 (inactive)	2.2e-05 (inactive)	0.00554 (inactive)	3.04% (inactive)	25% (inactive)
CCCC(=O)Nc1cc(C)c(NC(=O)c2ccccn2)cn1	418	13.7% (inactive)	19.4% (inactive)	89.7	-10.2% (inactive)	110	-0.606 (inactive)	-5.2e-05 (inactive)	0.007 (inactive)	4.7% (inactive)	11.8% (inactive)
C=CCn1c(SCC(=O)NCC2CCCO2)nc2scc(-c3ccco3)c2c1=O (stereo not drawn)	557	-10.3% (inactive)	-29.4% (inactive)	98.5	28.1% (inactive)	98.7	-0.459 (inactive)	-0.000271 (active)	0.00487 (inactive)	11.9% (inactive)	13.5% (inactive)
O=C(CSc1nc2ccccc2s1)N1CCN(C(=O)c2ccco2)CC1	394	0.5% (inactive)	10% (inactive)	104	-45.3% (inactive)	102	-0.377 (inactive)	9e-06 (inactive)	0.00381 (inactive)	7.64% (inactive)	22.8% (inactive)
O=C(Oc1cccc2cccnc12)c1cccc(-n2cnnn2)c1	461	2.7% (inactive)	-8.5% (inactive)	105	-16.1% (inactive)	93.4	-0.494 (inactive)	-3.7e-05 (inactive)	0.00392 (inactive)	15% (inactive)	24.5% (inactive)
CC(=O)Nc1ccc(N=Cc2ccc[nH]2)cc1	362	3.4% (inactive)	-8.9% (inactive)	108	9.1% (inactive)	99.4	-0.264 (inactive)	-1.6e-05 (inactive)	0.00576 (inactive)	9.12% (inactive)	-21% (inactive)
COc1ccc(-c2c(C(F)(F)F)oc3c(CN4CCN(C)CC4)c(O)ccc3c2=O)cc1	555	7.7% (inactive)	-14% (inactive)	91.6	0.6% (inactive)	112	-0.421 (inactive)	2.5e-05 (inactive)	0.00536 (inactive)	-6.41% (inactive)	8.59% (inactive)
c1cc2c(cc1Nc1nc(-c3ccc4c(c3)OCO4)cs1)OCCO2	351	0.4% (inactive)	10% (inactive)	104	-36.9% (inactive)	118	-0.188 (inactive)	-2.8e-06 (inactive)	0.00387 (inactive)	-63.5% (inactive)	-126% (inactive)
CCCn1nc(NC(=O)c2cccs2)c2cc3cc(OC)ccc3nc21	630	-6.8% (inactive)	-8% (inactive)	104	-20.4% (inactive)	112	-0.119 (inactive)	2.2e-05 (inactive)	0.00675 (inactive)	-4.8% (inactive)	-37.7% (inactive)
Nn1c(SCc2csc(-c3ccccc3)n2)nnc1-c1cccs1	387	-14% (inactive)	-10.8% (inactive)	93.3	-37.9% (inactive)	116	-0.454 (inactive)	-7.1e-06 (inactive)	0.00728 (inactive)	31% (inactive)	30.9% (inactive)
CC1=C(C(=O)Nc2ccccc2)C(c2cccs2)C(C#N)=C(SCC#N)N1 (stereo not drawn)	713	-16.4% (inactive)	27.1% (inactive)	77.7	34.7% (inactive)	99.1	-0.525 (inactive)	-6.3e-05 (inactive)	0.00547 (inactive)	-25.9% (inactive)	-5.98% (inactive)
Cc1sc2nc(CN3CCN(S(=O)(=O)c4cccc5nonc45)CC3)[nH]c(=O)c2c1C	661	-16.4% (inactive)	11.8% (inactive)	60.7	-55.1% (inactive)	116	-0.411 (inactive)	-5.6e-05 (inactive)	0.00421 (inactive)	3.59% (inactive)	1.1% (inactive)
Cc1cc(C)c(C#N)c(SCc2ccc(C#N)cc2)n1	609	-7.7% (inactive)	-4.1% (inactive)	52	40.3% (inactive)	104	-0.435 (inactive)	-5.8e-05 (inactive)	0.00656 (inactive)	5.07% (inactive)	-3.75% (inactive)
CCOC(=O)C(NC(=O)c1ccccc1)(Nc1cc(C)on1)C(F)(F)F (stereo not drawn)	379	2.6% (inactive)	-4.6% (inactive)	101	0.6% (inactive)	88.4	-0.494 (inactive)	-1.9e-05 (inactive)	0.00554 (inactive)	14.5% (inactive)	24.7% (inactive)
FC(F)(F)c1cc(-c2ccco2)nc(N2CCOCC2)n1	645	-8.5% (inactive)	-15% (inactive)	89	-83.2% (inactive)	118	-0.586 (inactive)	-1.4e-05 (inactive)	0.00435 (inactive)	16.2% (inactive)	15.5% (inactive)
COc1cccc(NC(=O)N[C@@H](Cc2ccccc2)C(=O)O)c1	565	-9.8% (inactive)	-6.9% (inactive)	103	-37% (inactive)	100	-0.591 (inactive)	-3.6e-05 (inactive)	0.00635 (inactive)	6.12% (inactive)	15.1% (inactive)
CCN(CC)S(=O)(=O)c1cccc(-c2nnc(SCC(N)=O)n2CCc2ccccc2)c1	635	-4.4% (inactive)	-2.2% (inactive)	105	-32.3% (inactive)	125	-0.592 (inactive)	-8.5e-06 (inactive)	0.00663 (inactive)	7.68% (inactive)	11.1% (inactive)
CC(C)(O)C1=NOC(c2ccccc2)C1 (stereo not drawn)	647	-6.5% (inactive)	-4.9% (inactive)	98.5	-43.3% (inactive)	99.1	-0.411 (inactive)	1.7e-07 (inactive)	0.00603 (inactive)	6.77% (inactive)	22.8% (inactive)
O=C(Nc1ccc(NC(=O)c2ccco2)nc1)c1cccnc1	505	19.2% (inactive)	-0.5% (inactive)	93.2	1% (inactive)	89.3	-0.472 (inactive)	-2.2e-05 (inactive)	0.00492 (inactive)	-21.2% (inactive)	-50% (inactive)
COc1ccc(OC)c(NC(=O)c2nnn(Cc3ccc(Br)cc3F)c2N)c1	777	0.6% (inactive)	20.9% (inactive)	99.3	-25.4% (inactive)	116	-0.525 (inactive)	-1.8e-05 (inactive)	0.00503 (inactive)	1.6% (inactive)	5.74% (inactive)
COc1ccc(NC(=O)CSc2nc3c(c(=O)n2-c2ccccc2OC)SCC3)cc1	726	-6.7% (inactive)	-10.4% (inactive)	107	-25.6% (inactive)	106	-0.568 (inactive)	-5.1e-05 (inactive)	0.00646 (inactive)	4.03% (inactive)	31% (inactive)
N#Cc1c(N)c(C(=O)c2ccccc2)n2c1CCCC2	270	-3.7% (inactive)	-10.6% (inactive)	86.4	-11.6% (inactive)	96.6	-0.46 (inactive)	-1.7e-05 (inactive)	0.006 (inactive)	-3.25% (inactive)	14.6% (inactive)
O=C(NCCN1C(=O)C2C3C=CC(C3)C2C1=O)N1CCOCC1 (stereo not drawn)	549	-4.5% (inactive)	7.2% (inactive)	52.3	-8.6% (inactive)	69.7	-0.586 (inactive)	-1e-05 (inactive)	0.00653 (inactive)	3.84% (inactive)	27.8% (inactive)
CC(=O)c1ccc(OC(=O)c2cccs2)cc1	305	3.8% (inactive)	-6.3% (inactive)	99.1	-41.6% (inactive)	105	-0.498 (inactive)	-1.8e-05 (inactive)	0.00631 (inactive)	-3.03% (inactive)	22.4% (inactive)
Cc1c(C(=O)N2CCOCC2)oc2ccc(S(=O)(=O)N3CCCC3)cc12	729	-14.1% (inactive)	4.5% (inactive)	106	-31.7% (inactive)	105	-0.518 (inactive)	-7.1e-05 (inactive)	0.00624 (inactive)	-1.69% (inactive)	2.47% (inactive)
